High-throughput results deposited in PubChem BioAssay by National Center for Advancing Translational Sciences (NCATS).
Only some compounds are listed: those with a hit (about 1.3% of all), similar ones and a draw of the others.
Vif-APOBEC3F blk = blocks the Vif interaction with APOBEC3F | HeLa A3F-eYFP + Vif (tagged APOBEC3F with the HIV-1 protein that degrades it), YFP fluorescence increase | Potency, µM (top dose mostly 46.1 µM), for inactives: top-dose activity, negative = active | 390,000 tested, 0.2% active; further: potency means the concentration at half of the fitted maximal effect; % of control where 0% means no effect; nearly all actives have a fitted effect of over 65% in size
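HeLa cells stably expressing Vif plus C-terminally eYFP-tagged A3F were seeded, incubated overnight at 37 deg C, dosed with compound, incubated overnight again at 37 deg C. Yellow fluorescence (Ex 488/Em 500-530) reported blocked Vif-mediated A3F-eYFP degradation.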
TRPML1 inh = inhibitors of human TRPML1 channel. AID 624415. 390,000 tested, 0.02% active. Q9GZU1. activity change, negative = inhibition, % (no concentration beside the values). TRPML1-inducible cells, Ca2+ dye fluorescence, FDSS; hits give low values; inhibition of EC80 agonist-evoked calcium signal; in the data active means activity change below about -50%; inconclusive means between about -30% and that limit;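 further: stimulus is agonist 54-4 at its EC80 concentration; on the % scale 0 is the no-effect control and ±100 the full control effect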
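TRPML1-DL cells, Tet-induced overnight (~16 h, 37 °C) at 1,500 cells/well, were loaded with Ca8 no-wash dye plus quencher for 45-90 min at room temperature. Compounds were pinned during FDSS kinetic reading; agonist 54-4 at EC80 (4 uM final) then added.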
Vif-A3G inh = Vif-A3G binding inhibition; HeLa A3G-eYFP + Vif (tagged APOBEC3G with the HIV-1 protein that degrades it), YFP fluorescence, overnight; 410,000 tested, 0.076% active; Potency, µM (highest dose often 46.1 µM), inactives show at the top dose activity, negative = active, actives largely listed as inhibitors; further: potency means the concentration at half of the fitted maximal effect; on the % scale 0 is the no-effect control and ±100 the full control effect; nearly all actives have a fitted effect of over 60% in size
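HeLa cells stably expressing Vif and C-terminally eYFP-tagged A3G, seeded overnight at 37 deg C, then exposed to compound by pintool overnight at 37 deg C. Rise in yellow fluorescence (Ex 488/Em 500-530, Acumen) marks blocked Vif-driven A3G degradation.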
TRPML1 agonist = agonists of human TRPML1 channel | TRPML1-expressing cells, Ca2+ dye fluorescence, FDSS | activation, % (no concentration beside the values) | 410,000 tested, 0.12% active | Q9GZU1; in the data active means activation above about 50%; inconclusive means mostly about 30% to 49%; further: 0% is about no effect
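Tet-induced TRPML1-DL cells, 1,500 per well, cultured overnight, were loaded with a no-wash Ca2+ dye for 45–90 min. Calcium fluorescence was recorded on the FDSS for 110 s after compound addition, before the EC80 agonist (4 uM 54-4) was added.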
GRP78 ERSR act = ER stress response induction in glioma; U87-MG GRP78 promoter luciferase reporter, 16 h; Potency, µM, without a hit: at the highest dose activation, most hits filed as activators; 420,000 tested, 0.02% active; further: potency means the concentration at half of the fitted maximal effect; series mostly up to about 76 µM; % of control where 0% means no effect; nearly all actives have a fitted effect of over 35% in size
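ERSR induction read as luciferase luminescence (Bright-Glo, 10 min at room temperature) in stably transfected human U87-MG glioma cells exposed to compounds for 16 h, using GRP78 as sensor.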
ALOX12 inh = inhibitors of human 12S-lipoxygenase ALOX12; 580,000 tested, 1.1% active; Potency, µM (titrated, usually from 108 µM), for inactives: at the top dose activity change, negative = inhibition, actives largely listed as inhibitors; purified 12hLO, xylenol orange hydroperoxide absorbance; P18054; further: potency means the concentration at half of the fitted maximal effect; on the % scale 0 is the no-effect control and ±100 the full control effect
Target sequence (P18054 whole entry, looked up): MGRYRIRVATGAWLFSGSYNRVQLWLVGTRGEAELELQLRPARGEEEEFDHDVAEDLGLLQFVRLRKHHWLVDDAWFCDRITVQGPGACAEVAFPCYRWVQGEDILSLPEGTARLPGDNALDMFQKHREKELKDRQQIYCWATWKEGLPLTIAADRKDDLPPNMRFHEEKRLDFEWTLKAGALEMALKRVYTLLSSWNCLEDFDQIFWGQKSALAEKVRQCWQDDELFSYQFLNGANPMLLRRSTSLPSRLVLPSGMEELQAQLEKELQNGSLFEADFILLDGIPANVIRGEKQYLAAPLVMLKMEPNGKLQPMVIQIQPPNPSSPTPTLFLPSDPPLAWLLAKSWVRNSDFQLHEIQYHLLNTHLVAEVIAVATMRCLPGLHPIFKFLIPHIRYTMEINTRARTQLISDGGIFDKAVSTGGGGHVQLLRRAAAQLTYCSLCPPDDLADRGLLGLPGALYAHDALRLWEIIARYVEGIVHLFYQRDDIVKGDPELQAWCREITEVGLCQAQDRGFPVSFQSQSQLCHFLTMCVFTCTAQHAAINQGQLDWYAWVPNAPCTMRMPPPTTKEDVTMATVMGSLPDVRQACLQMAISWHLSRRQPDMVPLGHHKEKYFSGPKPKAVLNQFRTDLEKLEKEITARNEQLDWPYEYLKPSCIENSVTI
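Purified human 12hLO at 150 nM in 25 mM Hepes, 0.01% Triton X-100, pH 7.0, preincubated 15 min at room temperature with compound. Reaction started with 40 uM arachidonic acid, 30 min at room temperature. Hydroperoxide measured by Fe-xylenol orange, 573/405 nm absorbance ratio.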
* = called active by the depositor; ? = inconclusive; · = no result given; ! = not confirmed by another sample. Unless noted, the call rests on the fitted dose curve; in most records, active means well fitted curve in the direction sought with a large enough effect; inconclusive means small, poorly fitted or top-dose-only effect, or another doubt; inactive means no such curve, though single readings can be large; an effect the other way counts as inactive or inconclusive.

SMILES	Vif-APOBEC3F blk	TRPML1 inh	Vif-A3G inh	TRPML1 agonist	GRP78 ERSR act	ALOX12 inh
Cc1c(-c2ccccc2)oc2c(C(=O)NCCCO)cccc2c1=O	·	·	·	·	·	-36%
CC(=O)c1cccc(NC(=S)NC(=O)c2cccc(Cl)c2)c1	0%	10	-1%	0	5%	-20%
Cc1oc2c(cc(NS(=O)(=O)c3ccc(Cl)cc3)c3ccccc32)c1C(=O)O	3%	1	-3%	-1	12%	40µM*
CCCCc1cc(=O)oc2cc(OC(C)C(=O)NCc3ccncc3)ccc12 (stereo not drawn)	·	·	·	·	·	-5%
O=C1OCC(CO)(CO)N=C1NNc1cc(Cl)ccc1Cl	-2%	-13	1%	1	-2%	?
O=C(CCl)Nc1nc(-c2ccco2)c(-c2ccco2)s1	1%	-18	?	-1	?	?
O=[N+]([O-])c1cccc(-c2ccc(C(=S)N3CCOCC3)o2)c1	-1%	-10	-6%	-1	-1%	5%
COc1ccc(C2=NOC(C(=O)Nc3cc(Br)ccc3O)C2)cc1OC (stereo not drawn)	-2%	-1	-7%	1	-2%	10µM*
Cc1cc(C)c2nc(SCC(=O)N3CC(=O)Nc4ccccc43)c(C#N)cc2c1	?	-11	?	8	-2%	0%
COC(=O)c1ccc(/C=N/OCc2ccc(C#N)cc2)cc1	·	·	·	·	·	18%
CC(C)c1cccc(OCCN2CCCC2)c1	7%	13	0%	0	-1%	0.63µM*
COc1ccc(S(=O)(=O)NNc2nc(C)cc(C)n2)cc1Br	-4%	23	1%	2	-1%	32µM*
CN(C)c1ccc(/C=C/c2nc3ccccc3c(=O)n2CCO)cc1	13µM*	-15	11µM*	1	7%	-8%
COC(=O)C1=C(C)N(c2ccccc2)C(=S)NC1c1ccccc1C(F)(F)F (stereo not drawn)	-5%	-4	0%	1	-1%	?
S=c1[nH]nc(COc2ccc3ccccc3c2)o1	-3%	35	-9%	1	-5%	40µM*
O=C(O)c1cc(-c2ccccn2)nc2ccc(Cl)cc12	·	·	·	·	·	-9%
CCNC(=O)C1CCCN(C(=O)Cc2cccs2)CC1 (stereo not drawn)	·	·	-1%	0	0%	50µM*
O=C(C1=C(O)C(=O)N(c2nncs2)C1c1ccc(F)cc1)c1cccs1 (stereo not drawn)	·	·	·	·	·	-58%
Cc1noc2c(NCC3CCOCC3)cc(-c3ccc(F)cc3)nc12	·	·	·	·	·	56µM*
Cc1nc(SCCO)c([N+](=O)[O-])[nH]1	4%	2	0%	1	-3%	25µM*
COc1ccc(S(=O)(=O)N(c2onc(C)c2Cl)S(=O)(=O)c2ccc(OC)c(OC)c2)cc1OC	2%	19	-5%	0	-7%	18µM*
Cc1nc(NS(=O)(=O)c2ccccc2)sc1NC(=O)Nc1ccccc1	?	-13	-1%	0	-5%	?
CC1=NN(c2ccccc2)C(=O)C1C(=S)SC1CC(=O)NC1=O (stereo not drawn)	?	-23	-8%	0	2%	?
O=C(c1ccc(F)cc1)N(c1ccccc1F)C(CCc1ccccc1)c1nc2ccccc2[nH]1 (stereo not drawn)	·	·	·	·	·	5µM*
CC(C)C[C@@H](NC(=O)C1=C[C@@H](NS(=O)(=O)c2cccc(C(F)(F)F)c2)[C@@H](O)[C@H](O)C1)C(N)=O	·	·	·	·	·	40µM*
SMILES	Vif-APOBEC3F blk	TRPML1 inh	Vif-A3G inh	TRPML1 agonist	GRP78 ERSR act	ALOX12 inh
CC1(C)CN(c2ccc(Br)cc2Br)C1=O	-6%	0	-4%	1	-2%	?
COC(=O)c1ccc(C2C(C(C)=O)C(=O)CC(C)(O)C2C(C)=O)cc1 (stereo not drawn)	·	·	·	·	·	68%
O=C(N/N=C/c1ccccc1Cl)c1[nH]c2ccc(Br)cc2c1-c1ccccc1	?	-21	6%	71*	-3%	-9%
O=C1OCC(CO)(CO)N=C1NNc1ccccc1[N+](=O)[O-]	2%	1	1%	0	8%	11µM*
CNC(=O)c1ccc(NC(=O)CC2C=CCC2)cc1 (stereo not drawn)	·	·	·	·	·	-54%
O=C(NC(=S)Nc1ccc(S(=O)(=O)N2CCCCC2)cc1)c1cccs1	?	-3	-6%	0	-3%	?
Cc1ccc(NC(=O)CC(C)(C(=O)O)c2ccccc2)c(C)c1 (stereo not drawn)	·	·	·	·	·	-4%
Clc1ccccc1CN1CCC(Cc2ccccc2)CC1	-18%	-16	1%	1	-5%	?
Cc1[nH]c2ccccc2c1/C=C(\C#N)C(=O)NCC1CCCO1 (stereo not drawn)	-2%	32	8%	2	9%	-25%
Cc1c(CCC(=O)NCCc2cccc(F)c2)c(=O)oc2cc(O)ccc12	·	·	·	·	·	-11%
CC(=O)c1cccc(Nc2nc3ccccc3nc2NS(=O)(=O)c2ccccc2)c1	·	·	·	·	·	19%
O=C(Nc1ccc(-c2nnc3n2CCCC3)cc1)c1ccc2ccccc2n1	·	·	·	·	·	11%
N#CC1=C2SCN(Cc3ccccc3)CN2C(=O)CC1c1cccs1 (stereo not drawn)	2%	-12	3%	0	-2%	?
N#CC(C#N)=Cc1ccc(-c2ccc(S(=O)(=O)N=C(N)N)cc2)o1	0%	28	-2%	1	-1%	25µM*
CNC(=S)N/N=C1\CC(c2ccccc2)Oc2ccccc21 (stereo not drawn)	-12%	25	-9%	3	5%	40µM*
CN(C)c1ccc(C(=O)N/N=C/c2ccc(Br)s2)cc1	·	·	·	·	·	20µM*
COc1cccc(C2C(C(=O)c3cccs3)=C(O)C(=O)N2c2cc(C)on2)c1 (stereo not drawn)	-5%	45	-5%	0	8%	?
COc1ccc(OCC(=O)NC(=S)NNC(=O)COc2ccc(Br)cc2Cl)cc1	10%	-10	-3%	1	11%	14µM*
O=C(NN=Cc1c(O)ccc2ccccc12)c1ccc2c(c1)OCO2	7.9µM*	-21	?	7	-1%	113%
Cc1ccc(CC(=O)Nc2ccc(N(C)C)cc2)cc1	·	·	·	·	·	20µM*
COC(=O)c1ccc(Cl)cc1N(Cc1c(F)cccc1Cl)S(C)(=O)=O	-1%	-6	1%	108*	-3%	166%
Cc1nc(N2CCN(c3ccccn3)CC2)c2c(C)c(C(=O)Nc3ccc(F)cc3F)sc2n1	10%	31	1%	19	-1%	19%
COc1ccccc1S(=O)(=O)N(C)C[C@@H]1Oc2cc(C#CCC(C)C)ccc2S(=O)(=O)N([C@H](C)CO)C[C@@H]1C	0%	-10	-2%	1	-4%	0%
CC(C)CSC1=NSC2=NC(=O)/C(=C\c3coc4ccccc4c3=O)C(=N)N12	22µM*	-1	?	?	2%	28µM*
CCOC(=O)CSc1ccc2nnc(-c3cccnc3)n2n1	5%	14	-1%	-1	-3%	32µM*
O=C(NCC(c1ccco1)N1CCc2ccccc2C1)c1cccc(Br)c1 (stereo not drawn)	11%	-1	2%	0	-6%	?
